Bioassay records deposited in PubChem by National Center for Advancing Translational Sciences (NCATS).
Most compounds without a hit are left out; they make up all but 7.8% or so of the library.
VACV Venus inh: inhibitors of vaccinia virus (Venus reporter) | Vaccinia virus Venus reporter expression, fluorescence | Potency, µM (series often up to 36.5 µM), inactives show at the highest dose activity change, negative = inhibition, usual class: inhibitors | actives 0.46% (n = 330,000) | AID 720580; calls by dose curve; tested in A549 cells; further: potency means the concentration at half of the fitted maximal effect; nearly all actives have a fitted effect of over 30% in size
VACV mCherry inh: vaccinia inhibition (mCherry reporter). Potency, µM (titrated, usually from 36.5 µM), for inactives: at the highest dose activity change, negative = inhibition, most hits filed as inhibitors. actives 0.63% (n = 310,000). Vaccinia virus mCherry reporter infection, fluorescence; calls by dose curve; tested in A549 cells; further: potency means the concentration at half of the fitted maximal effect; nearly all actives have a fitted effect of over 35% in size
HCV inhibitor: inhibitors of hepatitis C virus infection; Huh7.5.1 HCVcc-Cre infection, luciferase reporter, 44 h; Potency, µM (series often up to 41.8 µM), for the others: at the highest dose activity change, negative = inhibition, actives largely listed as inhibitors; actives 3.4% (n = 340,000); AID 651820; active means well fitted inhibition curve with a large enough effect; inconclusive means small, poorly fitted or top-dose-only effect, or another doubt; inactive means no such curve, though single readings can be large or run the other way; further: potency means the concentration at half of the fitted maximal effect
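Luciferase read-out (15 sec integration) after a 15 min room-temperature substrate step quantifies HCVcc-Cre infection. Cells, 1,000 per well, had compound added 4 h post-plating, then virus at ~0.5 moi, and were cultured 44 h.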
MARV entry inh: blocks Marburg virus binding to or entry into cells; Marburg virus pseudotyped entry inhibition, cell reporter; actives 1.8% (n = 300,000); Potency, µM (doses to about 37.8 µM), for the others: at the top dose activity change, negative = inhibition, usual class: inhibitors; AID 540276; calls by dose curve; tested in HEK293 cells; further: potency means the concentration at half of the fitted maximal effect
HCMV inh: human cytomegalovirus inhibition. activity change, negative = inhibition, % at 57.5 µM. HFF cells, HCMV-luciferase reporter, 72 h; hits give low values. AID 1259415. actives 4.5% (n = 410,000); in the data active means activity change below about -60%; inconclusive means no clear call, values can overlap the other calls; inactive means above about -39%
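HFF cells seeded 16 h at 37C, treated with compounds, infected with luciferase-reporter HCMV at MOI 1 PFU/cell; luciferase read at 72 h post infection, normalized to buffer-only and Salinomycin controls.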
LASV entry inh: Lassa virus entry inhibition | Lassa virus pseudotype entry inhibition, cell reporter | actives 1.2% (n = 300,000) | Potency, µM (top dose mostly 37.9 µM), without a hit: top-dose activity change, negative = inhibition, hits mostly inhibitors; calls by dose curve; tested in HEK293 cells; further: potency means the concentration at half of the fitted maximal effect; nearly all actives have a fitted effect of over 50% in size
The depositor's hits bear a star; i = inactive; ? = inconclusive; / = no result given; [ ] = another dose, or the depositor's remark. On the % scale 0 is the no-effect control and ±100 the full control effect.

SMILES	VACV Venus inh	VACV mCherry inh	HCV inhibitor	MARV entry inh	HCMV inh	LASV entry inh
Cc1ccc(C(=O)N/C(=C\c2ccc(-c3ccccc3[N+](=O)[O-])o2)C(=O)NCCN(C)C)cc1	-23.0%	-14.8%	-26.9%	?	5.5	-5.1%[46.1 µM]
CCCCC1(COC(=O)CCC(=O)O)C(=O)N(c2ccccc2)N(c2ccccc2)C1=O	-14.8%	-0.3%	-1.4%	/	-22.3	/
O=c1cc(-c2ccccc2)oc2cc(O)c(O)cc12	-7.1%	i	/	/	/	/
COc1ccc(COC(=O)c2ccc(Cl)c(S(=O)(=O)N3CC(C)OC(C)C3)c2)cc1 (stereo unspecified)	-14.4%	-20.0%	14.1µM*	-17.4%	0.2	?
CCOC(=O)c1sc2nccc(N(C)C)c2c1N=CNOC	-11.4%	-18.2%	?	3.1%	?	8.5%
CC(=O)Nc1c(C(=O)Nc2cccc(C)c2)nnn1-c1ccc(C)cc1	-22.0%	-21.9%	/	16.3%[46.1 µM]	-61.9*	?
Cn1nc(C(=O)Nc2cccc(C(F)(F)F)c2)c2c1-c1ccccc1S(=O)(=O)C2	-14.9%	-23.3%	/	/	7.7	2.0%[46.1 µM]
COc1cc(OC)c2c(=O)cc(-c3ccccc3)oc2c1	3.1%	-5.9%	?	/	119.5	/
CC1CN(CCC(=O)NCc2ccc3ncccc3c2)Cc2cc(Cl)ccc2O1 (stereo unspecified)	7.6%	-7.7%	/	/	/	/
Cc1ccc2ncnc(Nc3ccccc3)c2c1	-16.0%	-13.6%	-4.2%	-4.5%[46.1 µM]	-18.1	-0.8%
Cn1cnnc1SCC(=O)Nc1cc(C(=O)O)cc(C(=O)O)c1	-7.1%	5.1%	/	/	-0.7	12.7%[46.1 µM]
CCN(CC)S(=O)(=O)c1cccc(-c2nnc(SCCOc3ccccc3C)o2)c1	/	/	12.6µM*	?	?	-39.5%
CN(C)CCN(C)Cc1c2ccccc2c(CN(C)CCN(C)C)c2ccccc12	-26.8%	-12.5%	3.98µM*	?	?	?
CC(=O)CCC1CC(c2ccc(Cl)cc2)=NO1 (stereo unspecified)	-13.8%	i	2.82µM*	/	50.3	/
CN(C)c1cc[n+](CC(=O)c2ccc(Br)cc2)cc1	-7.3%	i	-10.5%	-21.6%[46.1 µM]	-73.6*	?
O=C(/C=C/c1cc[n+](CC(=O)c2ccc3cccc4c3c2CC4)cc1)c1ccc2cccc3c2c1CC3	6.1%	5.3%	6.31µM*	/	/	/
CCN(CC(=O)NCc1ccc(F)cc1)S(=O)(=O)c1ccc(C)cc1	/	/	-10.0%	/	?	/
CC(=O)Nc1ccc(NC(=O)c2nc(S(=O)(=O)Cc3ccccc3)ncc2Cl)cc1	/	/	-19.7%	/	-86.3*	/
COc1ccc(C(C)=O)cc1COC(=O)c1ccc(N)c([N+](=O)[O-])c1	-13.2%	i	11.2µM*	?	18.4	10.8%
Brc1ccc(C2=Nn3c(nnc3-c3ccncc3)SC2)cc1	/	/	/	1.1%	/	/
Clc1ccc2c(c1)c1cc(Cl)ccc1n2CN1CCOCC1	?	?	22.4µM*	-21.8%	?	?
CCN(C(=O)Cn1c(=O)n(CC2CCC(C(=O)NC)CC2)c(=O)c2sccc21)c1ccccc1 (stereo unspecified)	-6.6%	-4.4%	/	/	2.0	5.0%[46.1 µM]
CN(C)CCNC(=O)c1sc2cccc(F)c2c1Cl	-11.6%	-16.8%	-7.9%	?	55.5	?
OC(COc1ccc(CNCCc2ccc(C(F)(F)F)cc2)cc1)CN1CCCCC1 (stereo unspecified)	9.5%	-12.7%	5.01µM*	?	-80.1*	?
C=CCN=c1scc(-c2ccc3c(c2)NC(=O)CO3)n1/N=C(\C)c1ccccn1	?	?	?	?	-95.0*	?
SMILES	VACV Venus inh	VACV mCherry inh	HCV inhibitor	MARV entry inh	HCMV inh	LASV entry inh
O=[N+]([O-])c1ccc(Nc2nc(NC3CCCCC3)nc(N3CCCC3)n2)cc1	-13.1%	-6.0%	?	?	-73.3*	-29.3%[46.1 µM]
O=c1cc2oc3cc(O)c(O)cc3c(-c3ccccc3[N+](=O)[O-])c-2cc1O	-10.8%	-21.4%	?	/	-64.0*	/
Cc1ccc(-n2nnnc2-c2cnc(N3CCCC3)nc2C(F)(F)F)cc1	?	?	11.2µM*	-12.0%	?	?
O=C(CSc1nc2ccc(Cl)cc2[nH]1)NC1CCCc2ccccc21 (stereo unspecified)	0.6%	-6.8%	?	?	-73.6*	-25.0%[46.1 µM]
NC[C@H](O)c1cc(O)c(O)cc1F	/	/	/	-5.6%	/	/
COC(=O)Nc1nc(C)c(C(=O)c2ccccc2)s1	?	/	-13.7%	?	87.2	?
C[C@]12C[C@@](C)(C=C1C=Cc1ccccc1)C(=O)C[C@H]2c1ccccc1	/	/	/	2.6%[14.2 µM]	/	/
N#Cc1c(NC(=O)CSc2ncn[nH]2)sc2c1CCCC2	?	?	?	?	-36.8	2.31µM*
Cc1ccc(N2CCN(C(=O)c3noc4c3COc3ccc(C)cc3-4)CC2)c(C)c1	0.7%	9.5%	/	/	-6.0	29.9%[46.1 µM]
O=C(NCc1ccccc1)c1ccc(Cl)c(S(=O)(=O)N2CCCC2)c1	/	/	-24.6%	/	-25.3	/
Clc1ccc(Cn2ccc(-c3ccc4c(c3)OCO4)n2)cc1Cl	/	/	25.1µM*	-5.6%	12.4	?
Cc1ccc(S(=O)(=O)Nc2ccccc2-c2ccccc2NS(=O)(=O)c2ccc(C)cc2)cc1	-29.3%	/	5.8%	?	27.5	-25.4%
C[C@H](CO)N1C[C@H](C)[C@@H](CN(C)C(=O)Nc2ccc(C(F)(F)F)cc2)Oc2ccc(NS(=O)(=O)c3ccc(F)cc3)cc2C1=O	-15.9%	-2.2%	-21.7%	/	-32.7	/
O=C(Nc1ccc(S(=O)(=O)N2CCCC2)cc1)c1ccc([N+](=O)[O-])o1	/	/	2.82µM*	/	/	/
O=C(Nc1nnc(-c2cccs2)o1)c1ccc(S(=O)(=O)N2CCOCC2)cc1	?	?	-23.6%	?	-84.5*	-7.6%
O=C(Nc1nnc(CC2=CCCCC2)s1)c1cccs1	-4.1%	-13.6%	-7.8%	18.9%[46.1 µM]	68.0	26.7%
Cc1c2c(cc3c1[nH]c1ccccc13)C=NCC2	-28.0%	?	10µM*	?	2.6	7.8%[46.1 µM]
CN(C)c1ccc(/C=C2\C=Cc3ccccc32)c(Cl)c1	-16.0%	i	/	/	/	/
O=C(COC(=O)c1cc([N+](=O)[O-])ccc1N1CCOCC1)c1ccc(F)cc1	/	/	?	/	5.7	/
CN1C(=S)SC(/[N+]([O-])=C/c2ccc(Cl)cc2)C1(C)C (stereo unspecified)	-13.3%	-23.2%	16.1%	0.9%[46.1 µM]	-65.2*	-12.6%
CC(=O)CC[N+](C)(C)C	-8.7%	-8.1%	?	2.3%	-34.2	24.1%
CCc1c(-c2ccccc2)nc2ccccc2c1C(=O)NC(C)c1ccccc1 (stereo unspecified)	-8.3%	-9.9%	/	/	?	-25.8%[46.1 µM]
O=C(NNc1nc(-c2ccccc2)cs1)c1cccs1	-16.4%	-29.7%	?	?	-8.3	?
CCN(CCO)C(=O)c1cnn(-c2ncc3c(n2)-c2ccccc2CCC3)c1C1CC1	-18.9%	-18.4%	/	/	/	/
CC(C)c1ccc(C(=O)Nc2ccc(N3CCOCC3)cc2)cc1	?	?	?	?	-66.0*	-23.9%
